Among the data in PubChem BioAssay AID686979 (National Center for Advancing Translational Sciences (NCATS), 2013) are Potency and activity change, negative = growth inhibition values, retold here.

Several values for one entry are separate records, joined by “and”; a condition that tells them apart may be missing. Equal entries are not always repeated. Hit rate of the full screen: of about 420,000 compounds, about 50,000 (12%) were called active. Roughly 26% stayed inconclusive and do not appear here. Calls follow the shape of the dose curve; as a rule, active = well fitted inhibition curve with a large enough effect; inconclusive = small, poorly fitted or top-dose-only effect; inactive = flat fitted curve, though single readings scatter. What follows is part of a selection rich in actives, with near analogues and random picks from the rest. Entries that show only a call come without a potency. Some compounds were tested as several samples or in several runs, with calls that do not always agree.
Potency is read from the fitted curve at half-maximal effect.

The test can be described thus: qHTS for Inhibitors of human tyrosyl-DNA phosphodiesterase 1 (TDP1): qHTS in cells in presence of CPT. Also: nearly all actives have a fitted effect of over 55% in size. The following applies: chicken DT40 Tdp1-/-;hTDP1 cells + 20 nM CPT, ATP luminescence, 48 h; series mostly up to 46.2 µM. The method, boiled down: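 Chicken DT40 Tdp1-/- cells complemented with human TDP1, 400 cells/well, exposed to compounds plus 20 nM camptothecin for at least 48 h at 37 C; viability read as ATP content by CellTiter-Glo luminescence.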
On the technique in general: In qHTS, concentration-response curves come from the screen itself.
Consider `O=C(Nc1ccncc1)c1ccc([N+](=O)[O-])cc1Cl`, for which the Potency result is “inactive”.
Turning to `O=C(Cc1ccccc1)n1nc(-c2ccccc2)nc1NCc1ccco1`, the Potency entry is “inactive”.
Consider `CCN(CC)S(=O)(=O)c1cccc(C(=O)Nc2ccccc2)c1`, for which the Potency was 20.6 µM (active).
Regarding `COc1ccccc1C(=O)OCC(=O)Nc1cccc(S(=O)(=O)NC2=NCCCCC2)c1`, the Potency entry was “inactive”.
The same measure, in the same setting: as for `COC[C@@H]1NS(=O)(=O)c2ccc(Br)cc2O[C@H]1c1ccccc1`, the entry is “inactive”; as for `CCc1ccc(Nc2nn3c(=O)c4cc5c(cc4nc3s2)OCO5)cc1`, “inactive”.
Consider `CN(c1ccc(C(=O)NCCC2=CCCCC2)cc1)S(C)(=O)=O`, for which the Potency entry was “inactive”.
As to `COCCn1c(C)cc(C(=O)CSc2nc3ccccc3c(=O)n2C(C)COC)c1C` (stereo unspecified), the Potency is 20.6 µM (active).
Regarding `CSc1ncc(C(=O)Nc2ccc(C)cc2C)c(C)n1`, the Potency result was “inactive”.
In the case of `CC(=O)N1CCC2(CCCN(c3ncccn3)C2)CC1`, the Potency entry was “inactive”.
For `Cc1ccc(NC(=O)/C(=C\c2ccccc2)NC(=O)c2ccco2)cc1`, the Potency entry is “inactive”.
Still for that read-out and setting: as for `CCOc1ccccc1CNS(=O)(=O)c1cc(-c2cc(C)no2)ccc1C`, the entry is “inactive”.
The same measure, in the same setting: as for `COCC(C)OC(=O)c1c(N)n(CCCN2CCOCC2)c2nc3ccccc3nc12` (stereo unspecified), the entry is “inactive”; as for `CCOC(=O)C=Cc1ccc(C(=O)OCC)[nH]1`, 13 µM (active).
Regarding `COC(=O)c1ccc2nc(-c3cccc(Br)c3)c(Cc3ccccc3C(F)(F)F)n2c1`, the Potency result is “inactive”.
`Cc1ccc(C(=O)NNC(=O)CSc2nnc3ccccn23)cc1`: the Potency result is “inactive”.
As for `CN(Cc1ccc(F)cc1Cl)S(=O)(=O)c1cccs1`, the Potency result is “inactive”.
Still for that read-out and setting: then `CC(C)CC(=O)Nc1nnc(S(=O)(=O)N(C)c2ccc(Cl)cc2)s1`, with “inactive and 146 nM (active)”; and `O=C(O)C1=NN(c2c(F)c(F)cc(F)c2F)C(=O)CC1`, with “inactive”; and `CCC(CC)c1nn2cc(-c3ccccc3)nc2s1`, with “inactive”.
Same read-out and setting: then `C=CCSc1ccc(S(=O)(=O)N2CCN(C)CC2)cn1`, with “inactive”; and `COc1ccc(S(=O)(=O)N2CCOC2CNC(=O)C(=O)NCc2ccc(F)cc2)cc1` (stereo unspecified), with “inactive”.
The same measure, in the same setting: then `CCC/C(C)=N\Nc1nc2c(c(=O)n(C)c(=O)n2C)n1C`, with 18.4 µM (active); and `CC(C)C[C@H](NC(=O)C1CC(=O)N(c2ccc3c(c2)OCCO3)C1)C(=O)NC1CCCC1` (stereo partly specified), with “inactive”.
For `Cc1cc(NC(=O)Nc2ccc(Cl)cc2)n(-c2ccccc2)n1`, the Potency result was “inactive”.
Consider `COCCn1c(=S)[nH]c2cc(C(=O)NCCc3ccc(OC)c(OC)c3)ccc2c1=O`, for which the Potency entry is “inactive”.
Take `CC1=Nc2cc(C(=O)N3CCC(C)CC3)ccc2Sc2ccc(Cl)cc21`: the Potency was 14.6 µM (active).
For the compound `CC(OC(=O)CCc1nc(=O)c2ccccc2n1C)C(=O)NCc1ccc2c(c1)OCO2` (stereo unspecified), the Potency result was “inactive”.
Turning to `CCCc1nc(N)nc2c1C(=O)CC(C)(C)C2`, the Potency entry is “inactive”.
For the compound `Nc1[nH]c(C(=O)c2ccccc2)c(-c2ccc(Br)cc2)c1C(=O)NC1CC1`, the Potency entry is “inactive”.
Turning to `Oc1cccc2ccc(/C=C/c3ccc(Br)s3)nc12`, the Potency entry was “inactive”.
In the case of `Cc1ccc(N=Nc2c(C)[nH]n(-c3ccccc3)c2=O)cc1`, the Potency entry is “inactive”.
Regarding `CCN1C(=O)[C@@H]2[C@@H](c3ccc(-c4cccc(Cl)c4)cc3)N3CCC[C@@]3(C(=O)OC)[C@@H]2C1=O`, the Potency was 14.6 µM (active).
Take `CCNC(=O)C1CCCN(C(=O)c2ccc(OC)cc2OC)CC1` (stereo unspecified): the Potency entry is “inactive”.
Still for that read-out and setting: then `Cc1ccc(N2C(=O)C3C4C=CC(CC4)C3C2=O)cc1Br` (stereo unspecified), with “inactive”; and `CC[n+]1cc(C)ccc1/C=C/c1ccc(N(C)C)cc1`, with 0.0291 µM (active); and `CCNc1nc(NC(C)C)nc(OCCOC(=O)c2ccccc2)n1`, with “inactive”.
In the case of `Cc1cccc(S(=O)(=O)N(C)C[C@H]2OCc3cnnn3CCCC(=O)N([C@@H](C)CO)C[C@H]2C)c1`, the Potency result was “inactive”.
In the case of `CCCCn1c(N)c(N(CCOC)C(=O)c2cccc(OCc3ccccc3)c2)c(=O)[nH]c1=O`, the Potency result was “inactive”.
For the compound `CC(C)CC(=O)c1c[nH]c(C(=O)NCc2ccccc2)c1`, the Potency result was “inactive”.
On to `COc1ccc(C2C(=O)N(C3CCCCCC3)CC(=O)N2CCc2ccc(Cl)cc2)cc1OC` (stereo unspecified), for which the Potency was 23.1 µM (active).
In the case of `O=S(=O)(Oc1ccccc1C(=S)N1CCOCC1)c1ccc(Cl)cc1`, the Potency is 16.4 µM (active).
On the same count and under the same terms, then `CN(C)/C(=N\OC(=O)c1ccccc1)c1nonc1N`, with “inactive”; and `O=C(NC(=S)Nc1cc(C(F)(F)F)ccc1N1CCOCC1)c1ccc(-c2cccc(Cl)c2)o1`, with “inactive”; and `NC(=O)c1ccccc1N=Cc1ccc2ccccc2c1`, with 20.6 µM (active).
As for `COc1ccc(Cn2c(=O)cc(C)[nH]c2=S)cc1`, the Potency result was “inactive”.
In the case of `COc1ccc(SCc2cc(=O)c3ccc(C)c(C)c3[nH]2)cc1`, the Potency entry was “inactive”.
On to `Cn1c(=O)c2c(ncn2CC(=O)N/N=C/c2cn[nH]c2-c2ccc(F)cc2)n(C)c1=O`, for which the Potency result was “inactive”.
Same read-out and setting: then `O=C(CN1CCN(c2ncccn2)CC1)Nc1ccccc1C(F)(F)F`, with “inactive”; and `CCOC(=O)NN1C(=O)c2ccccc2NC1c1ccccc1O` (stereo unspecified), with 16.4 µM (active); and `Cc1c(NC(=O)CSc2nnnn2-c2ccc(C(=O)O)cc2)c(=O)n(-c2ccccc2)n1C`, with “inactive”.
`Cc1ccc(S(=O)(=O)N2CCOCC2)cc1C(=O)Nc1ccccc1N1CCCC1`: the Potency result is “inactive”.
The same measure, in the same setting: then `O=C(Nc1ccccc1C(=O)O)c1ccc(N2C(=O)C3CC=CCC3C2=O)cc1` (stereo unspecified), with “inactive”; and `CC(NS(=O)(=O)c1ccc(Cl)cc1)C(=O)Nc1ccc2c(c1)OCCO2` (stereo unspecified), with “inactive”.
Regarding `Clc1cccc(Cl)c1Cn1nnc(-c2cccs2)n1`, the Potency entry was “inactive”.
Take `CCOC(=O)c1cnc(SC)nc1Sc1ccc(Cl)cc1Cl`: the Potency result was “inactive”.
For `Cc1ccc(-n2cc(CN(C)Cc3nccn3C)c(-c3cccc(C)c3)n2)cc1`, the Potency is 20.6 µM (active).
Turning to `CCOC(=O)COc1ccc(Cl)cc1C1NC(=O)NC(C)=C1C(C)=O` (stereo unspecified), the Potency entry was “inactive”.
On the same count and under the same terms, as for `CCC(Sc1nc2n[nH]c(C)c2c(=N)n1-c1ccccc1Cl)C(=O)N(CC)CC` (stereo unspecified), the figure is 18.4 µM (active); as for `CC1(C(=O)NCc2ccccc2)CSCC(=O)N1CCCN1CCOCC1` (stereo unspecified), “inactive”; as for `O=C(NCc1ccccc1)C1CCN(C(=O)Cc2ccccc2)CC1`, “inactive”.
Turning to `CC(=O)N1CCc2c(sc(NC(=O)CCS(=O)(=O)c3ccccc3)c2C#N)C1`, the Potency was 20.6 µM (active).
Turning to `CCc1ccc(S(=O)(=O)NCC(O)COc2ccc(OC)cc2)cc1` (stereo unspecified), the Potency entry is “inactive”.
Consider `O=C(CCN1CCCCC1)Nc1ccc(F)c(F)c1`, for which the Potency result was “inactive”.
In the case of `CSc1nc2nc3c(c(=O)n2[nH]1)CCC3`, the Potency entry is “inactive”.
For the compound `COc1cc(NC(=S)NCc2ccco2)c(OC)cc1Cl`, the Potency result was “inactive”.
On the same count and under the same terms, then `COc1ccc(N2CCN(C(=O)C3CCN(C(=O)c4ccccc4Cl)CC3)CC2)cc1`, with “inactive”; and `CCc1nc2sc(C(=O)O)c(N)c2c2c1CCCC2`, with “inactive”.
As to `Cc1cc(O)ccc1NC1=CC(=O)CC(C)(C)C1`, the Potency result was “inactive”.
In the case of `CCOC(=O)c1c(NC(=O)CCC(=O)NCc2ccco2)sc2c1CCCC2`, the Potency result was “inactive”.
The same measure, in the same setting: then `C[C@@H]1CN([C@@H](C)CO)C(=O)CCCn2cc(nn2)CO[C@H]1CN(C)S(=O)(=O)c1ccc(-n2cccn2)cc1`, with “inactive”.
Consider `CS/C(=C\[N+](=O)[O-])Nc1ccc(C)cc1`, for which the Potency result is “inactive”.
As to `Cc1ccc(-c2ccnc(-n3ncc(C(=O)N(C)Cc4cccc5ncccc45)c3C3CC3)n2)o1`, the activity change, negative = growth inhibition was 10% [at 9.04 µM] (inactive).
For `Cc1ncc2c(c1CNS(=O)(=O)N(C)C)CCN(C(=O)c1ccccc1F)C2`, the activity change, negative = growth inhibition is 12.2% [at 9.04 µM] (inactive).
Take `Cc1cc(C)c(S(=O)(=O)NCC(c2ccc3c(c2)OCO3)N2CCOCC2)c(C)c1` (stereo unspecified): the Potency entry was “inactive”.
In the case of `COc1ccc(CNc2c(CO)cnc3c2cnn3C)cc1`, the Potency was 8.2 µM (active).
As for `CN(C(=O)CCNC(=O)Cn1ccc2ccccc2c1=O)c1ccc(Br)cc1`, the Potency entry is “inactive”.
For `CO[C@@H]1CN(C)C(=O)c2cc(NC(=O)C3CC3)ccc2OC[C@H](C)N(C(=O)CN2CCOCC2)C[C@@H]1C`, the Potency entry is “inactive”.
As for `COC(=O)Cn1cc(/C=C/[N+](=O)[O-])c2ccccc21`, the Potency was 10.3 µM (active).
On the same count and under the same terms, then `COCCN1C(=O)c2oc3c(C)cc(C)cc3c(=O)c2C1c1cccc(O)c1` (stereo unspecified), with “inactive”.
`COc1cccc(CNC(=O)c2nnn(CC(=O)Nc3cc(Cl)ccc3C)c2N)c1`: the Potency result was “inactive”.
Turning to `CCCCN(CCCC)CCCNC(=O)CN1C(=O)COc2ccc(S(=O)(=O)N3CCC(C)CC3)cc21`, the Potency was 18.4 µM (active).
On the same count and under the same terms, then `O=C1C2CCCN2C(=O)N1CCCCN1CCN(c2cccc(C(F)(F)F)c2)CC1` (stereo unspecified), with “inactive”.
In the case of `COc1cccc(CNS(=O)(=O)c2csc(C(N)=O)c2)c1`, the Potency result was “inactive”.
Consider `CC(CNc1ccc([N+](=O)[O-])c2cccnc12)Nc1c([N+](=O)[O-])cc(C(F)(F)F)cc1[N+](=O)[O-]` (stereo unspecified), for which the Potency result is “inactive”.
As for `Cc1ccc(C(C(=O)NCC2CCCO2)N(C(=O)c2snc(C(N)=O)c2N)c2ccc(C(C)C)cc2)o1` (stereo unspecified), the Potency is 23.1 µM (active).
`Cn1nc(C(=O)OCC(=O)N(Cc2ccccc2)C(C)(C)C)c2ccccc2c1=O`: the Potency entry was “inactive”.
Regarding `Cc1c(CC(=O)NCCCCCC(=O)O)c(=O)oc2cc3occ(-c4ccccc4)c3cc12`, the Potency entry is “inactive”.
The same measure, in the same setting: as for `CC(C(=O)Nc1ccc(F)c(F)c1F)N1CCCCCC1` (stereo unspecified), the entry is “inactive”; as for `CN(C)/C=C(/C(=O)c1ccccc1Cl)S(C)(=O)=O`, “inactive”.
The same measure, in the same setting: then `Cc1cccc(NC(=O)CSc2nc3c(oc4ccccc43)c(=O)n2-c2ccc(F)cc2)c1`, with “inactive”; and `COC(=O)C(C)Oc1ccc2c(c1)O/C(=C\c1cccc(Br)c1)C2=O` (stereo unspecified), with “inactive”; and `O=C(NCc1cccnc1)c1cccc(-c2cc3ccccc3oc2=O)c1`, with “inactive”.
Consider `CC1(C(=O)NS(=O)(=O)c2ccc(Cl)cc2)CCN1C(=O)CC1CCCC1` (stereo unspecified), for which the Potency entry is “inactive”.
On to `NC(=O)N1CCCC1C(=O)Nc1ccc(Cl)c(Cl)c1` (stereo unspecified), for which the Potency entry was “inactive”.
Turning to `C=C1O[C@@](CO)(n2cnc3c(N)ncnc32)[C@H](O)[C@@H]1O`, the activity change, negative = growth inhibition was 9.16% [at 92.5 µM] (inactive).
